Bioassay records deposited in PubChem by National Center for Advancing Translational Sciences (NCATS).
JMJD2A Tudor = blocks the human JMJD2A Tudor domain; O75164; AID 504339; 390,000 tested, 4.4% active; Potency, µM (series often up to 114 µM), hits mostly inhibitors; AlphaScreen JMJD2A-Tudor / H3K4me3 peptide binding; further: nearly all actives have a fitted effect of over 50% in size
L3MBTL1 inh = inhibitors of human L3MBTL1 | Q9Y468 | AlphaScreen L3MBTL1–H3K9me1 peptide binding | Potency, µM (titrated, usually from 57.1 µM), most hits filed as inhibitors | 230,000 tested, 0.66% active; further: nearly all actives have a fitted effect of over 60% in size
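AlphaScreen assay: L3MBTL1 (50 nM final) was preincubated 30 min at room temperature with biotinylated H3(1-15)K9me1 peptide (75 nM final), then 30 min with library compounds; streptavidin donor and nickel chelate acceptor beads (10 ug/mL final) added, 30 min dark.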
HP1b chromo inh = HP1-beta chromodomain-methylated histone interaction inhibition; AID 540317; 390,000 tested, 0.56% active; P83916; Potency, µM (series often up to 114 µM), most hits filed as inhibitors; AlphaScreen HP1-beta / biotin-H3K9me3 peptide binding; further: nearly all actives have a fitted effect of over 70% in size
Target sequence (P83916 whole entry, looked up): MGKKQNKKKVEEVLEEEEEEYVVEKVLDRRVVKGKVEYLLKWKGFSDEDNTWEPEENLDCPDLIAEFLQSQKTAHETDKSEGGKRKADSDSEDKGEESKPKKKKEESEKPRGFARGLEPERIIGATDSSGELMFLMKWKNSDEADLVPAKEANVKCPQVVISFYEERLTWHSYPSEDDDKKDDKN
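HP1-beta protein (50 nM final) preincubated 30 min at room temperature with biotinylated H3(1-18)K9me3 peptide (50 nM) in PBS pH 7.4, 0.01% Tween-20, then compound added for 30 min. AlphaScreen streptavidin donor/nickel chelate acceptor beads (10 ug/mL final), 30 min dark, luminescence read.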
BAZ2B inh = blocks human BAZ2B. AlphaScreen BAZ2B-H3K14Ac peptide displacement. Potency, µM (doses to about 114 µM), most hits filed as inhibitors. 360,000 tested, 4.4% active. AID 504333; further: nearly all actives have a fitted effect of over 60% in size
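Complex of BAZ2B and biotin-H3K14Ac (50 nM apiece) forms over 30 min at RT, then faces library compounds up to 110 uM for another 30 min; AlphaScreen beads added, 20 min dark incubation, luminescence read.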
GLS inhibitor = inhibitors of human glutaminase (GLS) | GLS enzymatic activity, qHTS titration | Potency, µM (series often up to 45.5 µM), most hits filed as inhibitors | 410,000 tested, 0.21% active | O94925
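Read-out is an Amplex red fluorescence increase coupled through glutamate oxidase and HRP, measured before and after 30 min room-temperature incubation. hKGA is in 45 mM KH2PO4 (pH 8.2) with 0.02% Tween-20; glutamine added as 1mM solution.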
G9a block = G9a (human) methyltransferase inhibition. 350,000 tested, 8.8% active. Potency, µM (titrated, usually from 102 µM), actives largely listed as inhibitors. AID 504332. G9a H3K9 monomethylation, AlphaScreen, 2 h. Q96KQ7; further: nearly all actives have a fitted effect of over 75% in size
Target sequence (Q96KQ7 913-1193 limits assumed): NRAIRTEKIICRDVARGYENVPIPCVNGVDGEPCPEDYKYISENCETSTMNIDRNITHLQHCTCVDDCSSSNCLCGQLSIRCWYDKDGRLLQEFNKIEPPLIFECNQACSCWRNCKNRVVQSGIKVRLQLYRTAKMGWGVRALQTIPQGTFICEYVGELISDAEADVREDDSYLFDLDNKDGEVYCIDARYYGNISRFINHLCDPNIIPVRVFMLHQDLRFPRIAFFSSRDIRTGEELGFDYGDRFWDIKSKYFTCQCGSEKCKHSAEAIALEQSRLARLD
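Compounds were preincubated with 20 nM G9a for 15 min, after which biotinylated H3K9 peptide (500 nM) and SAM (20 uM) started a 2 h room-temperature reaction. Monomethylated product was quantified by antibody-based AlphaScreen chemiluminescence.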
A number is an active result; . = inactive; ? = inconclusive; / = no result given; [ ] = remark or other dose. Shown are actives, neighbours in structure and some others; about 10% of the full set was active somewhere. The call rests on the fitted dose curve; in most records, active means well fitted curve in the direction sought with a large enough effect; inconclusive means small, poorly fitted or top-dose-only effect, or another doubt; inactive means no such curve, though single readings can be large; an effect the other way counts as inactive or inconclusive.

SMILES | JMJD2A Tudor | L3MBTL1 inh | HP1b chromo inh | BAZ2B inh | GLS inhibitor | G9a block
CSc1ccc(C2C(C(=O)c3ccco3)=C(O)C(=O)N2c2nnc(SC)s2)cc1 (stereo not given) | 7.08µM | / | . | ? | . | ?
O=C(N/N=C\c1ccc(COc2ccc([N+](=O)[O-])cc2)o1)c1ccc(Cl)cc1 | . | / | . | . | . | .
CCCCN(C(=O)c1cc(OC)c(OC)c(OC)c1)C1=CC2CCC(C1)N2C (stereo not given) | . | . | . | . | . | 56.2µM
CC(C)(C)S(=O)(=O)/C(C#N)=C/c1sccc1C1OCCO1 | 71µM | . | . | . | . | .
COc1ccc(OCC(=O)NNC(=O)c2cccnc2)cc1 | . | . | . | ? | . | .[2.33 µM]
O=C(O)c1ccc2c(c1)C(=O)N(Cc1ccco1)C2=O | ? | . | . | . | . | 56µM
CN1CCN(CCC(=O)Nc2ccccc2)CC1 | . | . | . | . | . | /
Fc1cccc(NCCc2c[nH]c3ccccc23)n1 | ? | / | . | . | . | .[12.7 µM]
Cc1cc(C)c(Cn2c3ccccc3c3cnn(CC(=O)NC4CCC(C)CC4)c(=O)c32)c(C)c1 (stereo not given) | . | / | . | . | . | .
CCOc1ccc(C(O)c2nccn2Cc2ccccc2)cc1 (stereo not given) | . | . | . | . | . | ?
O=C1C(Cl)=C(Nc2cccc(O)c2)C(=O)N1Cc1ccccc1 | 45µM | . | ? | ? | . | 35µM
CCOc1cccc2sc(N(Cc3cccnc3)C(=O)C3CCCCC3)nc12 | . | / | . | . | . | .
Cc1ccc(CN(Cc2ccco2)c2cnc(S(C)(=O)=O)nc2C(=O)Nc2ccccc2Br)o1 | ? | / | . | . | . | .
COc1ccc(-c2cc(C(=O)Nc3sc4c(c3C#N)CCCC4)no2)cc1OC | . | / | . | . | . | 10µM
O=C(OCC(=O)C12CC3CC(CC(C3)C1)C2)c1ccc(O)cc1 | . | . | . | / | . | /
CCc1ccc(Nc2nc3ccccc3nc2NS(=O)(=O)c2ccccc2)cc1 | . | / | . | . | . | .
CC(=O)NC(Cc1ccccc1)C(=O)NC(Cc1ccccc1)C(=O)O (stereo not given) | . | / | . | . | . | ?
COc1ccccc1C(=O)NNC(=S)NC(=O)c1cc(OC)c(OC)c(OC)c1 | . | . | . | . | . | 13µM
COc1ccc(C(=O)NCCc2nc3ccccc3[nH]2)cc1 | . | / | . | . | . | .
CCCN(C(=O)c1sc2nc3n(c(=O)c2c1C)CCCC3)c1ccccc1C | . | / | . | ? | . | ?
Cc1ccc2c(c1)NC(=O)C(CC(=O)NCc1ccc(F)cc1)O2 (stereo not given) | . | / | . | . | . | 50µM
Cc1ccccc1NC(=O)/C(C#N)=C\c1cn(CC(=O)O)c2ccccc12 | . | . | . | . | . | .
N#Cc1nc(Cc2ccccc2)oc1N1CCCC1 | . | . | . | ? | . | /
Cc1ccc(C(=O)NC(=S)Nn2cnnc2)cc1 | . | . | . | . | . | 10µM
COc1cc(C(=O)Nc2nnc(C(C)(C)C)s2)c([N+](=O)[O-])cc1OC | . | . | ? | . | . | 10µM
SMILES | JMJD2A Tudor | L3MBTL1 inh | HP1b chromo inh | BAZ2B inh | GLS inhibitor | G9a block
O=C(CN1C(=O)/C(=C/c2ccccc2)SC1=S)NC1CCS(=O)(=O)C1 (stereo not given) | . | / | . | . | . | .
Cc1cc(C)c(C(=O)COC(=O)c2cc([N+](=O)[O-])ccc2N2CCOCC2)cc1C | . | . | . | . | . | 16µM
O=C(CNC(=O)C1CCCCC1)OCC(=O)c1ccc([N+](=O)[O-])cc1 | . | / | . | / | / | /
O=C(CCCn1c(=O)c2cccn2c2ccccc21)Nc1cccc(Cl)c1 | . | / | . | ? | . | .
CC1(C)Oc2ccc3ccc(=O)oc3c2/C(=C/O)C1=O | . | . | . | . | . | 45µM
COc1ccc(-c2nn(CCC(=O)O)cc2/C=C2\SC(N)=NC2=O)cc1OC | ? | . | . | 56.2µM | . | ?
S=c1[nH]nc(C2CCCCC2)n1/N=C/c1ccc(Cl)cc1 | . | / | . | . | ? | 40µM
CCCC(=O)NC1CC(=O)N(c2ccc3c(c2)OCCO3)C1 (stereo not given) | . | / | . | . | . | .
CC(=O)c1ccc(-c2nc3ccccc3n2C)o1 | . | . | . | . | . | .[12.7 µM]
O=C(Nc1nnc(C2=COCCO2)o1)c1cccc(C(F)(F)F)c1 | . | / | . | ? | . | .
